Results as given in the supplement of paper PMC10037445.
The full ranking holds about 2,900 compounds; the median of “NF-kB SEAP reporter activity, fold change vs agonist alone” is about 0.99, and the highest 2% start at about 2.6. The sample as a whole holds a higher share of the highest values than the screen did.

Assays:
RAW-Dual [1] = experiment: NF-kB SEAP reporter activity, fold change vs agonist alone; higher = enhanced NF-kB activity; settings: library stock concentration (final ~1000-fold dilution): 10 mM
In short: (§1)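 Supernatant from RAW-Dual macrophages was read after 20 hours for IRF by QuantiLuc luminescence and for NF-κB by QuantiBlue absorbance at 620 nm. The cells (50,000 cells/well in DMEM, 384-well plates, 37 °C, 5% CO2) had received 50 nL of library stock by pin tool and, 1 h later, a PRR agonist. Reporter activity is expressed relative to agonist-alone wells as fold change, and wells were flagged cytotoxic if IncuCyte confluency was under 70% of agonist controls in both mask sets.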

RAW-Dual [2] = experiment: NF-kB SEAP reporter activity, fold change vs agonist alone; cytotoxicity flag (confluency mask): not cytotoxic; higher = enhanced NF-kB activity
In short: as §1

RAW-Dual [3] = experiment: NF-kB SEAP reporter activity, fold change vs agonist alone; cytotoxicity flag (confluency mask): cytotoxic (confluency <70% of control); higher = enhanced NF-kB activity
In short: as §1

[4] = cytotoxicity flag (confluency mask): cytotoxic (confluency <70% of control), agonist: Imiquimod (TLR7) […]
[5] = cytotoxicity flag (confluency mask): cytotoxic (confluency <70% of control), agonist: MPLA (TLR4) […]
[6] = agonist: ODN 1826 (TLR9) 0.5 ug/mL
[7] = agonist: Pam2CSK4 (TLR2/6) 0.1 ug/mL
[8] = agonist: Pam3CSK4 (TLR2/1) 0.1 ug/mL
[9] = cytotoxicity flag (confluency mask): not cytotoxic, agonist: Imiquimod (TLR7) […]
[10] = cytotoxicity flag (confluency mask): not cytotoxic, agonist: MPLA (TLR4) […]

Structure (SMILES): O=C(Nc1ccc([N+](=O)[O-])cc1O)Nc1ccccc1Br
- NF-kB SEAP reporter activity (RAW-Dual [1]; [4]): 1.47
- NF-kB SEAP reporter activity (RAW-Dual [1]; [5]): 1.48

Structure (SMILES): CS(=O)(=O)Nc1ccc([N+](=O)[O-])cc1Oc1ccccc1 (library stock concentration (final ~1000-fold dilution): 10 mM)
- NF-kB SEAP reporter activity (RAW-Dual [2]; agonist: LPS (TLR4) 0.1 ug/mL): 1.05
- NF-kB SEAP reporter activity (RAW-Dual [2]; [6]): 0.993
- NF-kB SEAP reporter activity (RAW-Dual [2]; [7]): 0.937
- NF-kB SEAP reporter activity (RAW-Dual [2]; [8]): 0.873

Structure (SMILES): O=C(Nc1ccccc1)c1cc([N+](=O)[O-])ccc1Cl
- NF-kB SEAP reporter activity (RAW-Dual [1]; [9]): 1.37
- NF-kB SEAP reporter activity (RAW-Dual [1]; [10]): 0.89

Structure (SMILES): O=C(Nc1ccccc1)c1cc([N+](=O)[O-])ccc1Cl (library stock concentration (final ~1000-fold dilution): 10 mM)
- NF-kB SEAP reporter activity (RAW-Dual [2]; agonist: LPS (TLR4) 0.1 ug/mL): 0.722
- NF-kB SEAP reporter activity (RAW-Dual [2]; [6]): 0.873
- NF-kB SEAP reporter activity (RAW-Dual [2]; [7]): 0.881
- NF-kB SEAP reporter activity (RAW-Dual [2]; [8]): 0.836

Structure (SMILES): O=C(Nc1ccc([N+](=O)[O-])cc1O)Nc1ccccc1Br (library stock concentration (final ~1000-fold dilution): 10 mM)
- NF-kB SEAP reporter activity (RAW-Dual [3]; agonist: LPS (TLR4) 0.1 ug/mL): 2.98
- NF-kB SEAP reporter activity (RAW-Dual [3]; [6]): 2.14
- NF-kB SEAP reporter activity (RAW-Dual [3]; [7]): 0.989
- NF-kB SEAP reporter activity (RAW-Dual [3]; [8]): 1.7

Structure (SMILES): CS(=O)(=O)Nc1ccc([N+](=O)[O-])cc1Oc1ccccc1
- NF-kB SEAP reporter activity (RAW-Dual [1]; [9]): 0.516
- NF-kB SEAP reporter activity (RAW-Dual [1]; [10]): 1.08

Structure (SMILES): FC(F)F.N=C(N)NCCCC1NC(=O)C(CCCCN)NC(=O)C(Cc2ccc(O)cc2)NC(=O)C(CC(=O)O)NC(=O)CNC1=O.O=C(O)C(F)(F)F.O=CO (configuration not stated) (library stock concentration (final ~1000-fold dilution): 10 mM)
- NF-kB SEAP reporter activity (RAW-Dual [2]; agonist: LPS (TLR4) 0.1 ug/mL): 1.23
- NF-kB SEAP reporter activity (RAW-Dual [2]; [6]): 0.997
- NF-kB SEAP reporter activity (RAW-Dual [2]; [7]): 1.14
- NF-kB SEAP reporter activity (RAW-Dual [2]; [8]): 0.899

Structure (SMILES): FC(F)F.N=C(N)NCCCC1NC(=O)C(CCCCN)NC(=O)C(Cc2ccc(O)cc2)NC(=O)C(CC(=O)O)NC(=O)CNC1=O.O=C(O)C(F)(F)F.O=CO (configuration not stated)
- NF-kB SEAP reporter activity (RAW-Dual [1]; [9]): 0.972
- NF-kB SEAP reporter activity (RAW-Dual [1]; [10]): 1.04

Structure (SMILES): c1cc(-c2cnn3cc(-c4ccc(N5CCNCC5)cc4)cnc23)c2cccnc2c1
- NF-kB SEAP reporter activity (RAW-Dual [1]; [4]): 0.258
- NF-kB SEAP reporter activity (RAW-Dual [1]; [5]): 0.269

Structure (SMILES): COc1cc(-c2cc(-c3cccc(O)c3)cnc2N)cc(OC)c1OC (library stock concentration (final ~1000-fold dilution): 10 mM)
- NF-kB SEAP reporter activity (RAW-Dual [2]; agonist: LPS (TLR4) 0.1 ug/mL): 1.87
- NF-kB SEAP reporter activity (RAW-Dual [2]; [6]): 1.54
- NF-kB SEAP reporter activity (RAW-Dual [2]; [7]): 1.09
- NF-kB SEAP reporter activity (RAW-Dual [2]; [8]): 1.39

Structure (SMILES): COc1cc(-c2cc(-c3cccc(O)c3)cnc2N)cc(OC)c1OC
- NF-kB SEAP reporter activity (RAW-Dual [1]; [9]): 1.24
- NF-kB SEAP reporter activity (RAW-Dual [1]; [10]): 1.77

Structure (SMILES): COc1cc(-c2cc(-c3ccc(N4CCNCC4)cc3)cnc2C)cc(OC)c1OC
- NF-kB SEAP reporter activity (RAW-Dual [1]; [9]): 1.28
- NF-kB SEAP reporter activity (RAW-Dual [1]; [10]): 1.94

Structure (SMILES): COc1cc(-c2cc(-c3ccc(N4CCNCC4)cc3)cnc2C)cc(OC)c1OC (library stock concentration (final ~1000-fold dilution): 10 mM)
- NF-kB SEAP reporter activity (RAW-Dual [2]; agonist: LPS (TLR4) 0.1 ug/mL): 3.37
- NF-kB SEAP reporter activity (RAW-Dual [2]; [6]): 0.202
- NF-kB SEAP reporter activity (RAW-Dual [2]; [7]): 1.29
- NF-kB SEAP reporter activity (RAW-Dual [2]; [8]): 1.57

Structure (SMILES): c1cc(-c2cnn3cc(-c4ccc(N5CCNCC5)cc4)cnc23)c2cccnc2c1 (library stock concentration (final ~1000-fold dilution): 10 mM)
- NF-kB SEAP reporter activity (RAW-Dual [3]; agonist: LPS (TLR4) 0.1 ug/mL): 0.202
- NF-kB SEAP reporter activity (RAW-Dual [3]; [6]): 0.193
- NF-kB SEAP reporter activity (RAW-Dual [3]; [7]): 0.0775
- NF-kB SEAP reporter activity (RAW-Dual [3]; [8]): 0.149

Structure (SMILES): C[C@@H]1O[C@@H](O[C@H]2[C@H](OC(=O)[C@]34CCC(C)(C)C[C@H]3C3=CC[C@@H]5[C@@]6(C)C[C@H](O)[C@H](O[C@@H]7O[C@H](CO)[C@@H](O)[C@H](O)[C@H]7O)[C@@](C)(CO)[C@@H]6CC[C@@]5(C)[C@]3(C)CC4)O[C@H](CO)[C@@H](O)[C@@H]2O)[C@H](O)[C@H](O)[C@H]1O[C@@H]1OC[C@@H](O)[C@H](O)[C@H]1O (library stock concentration (final ~1000-fold dilution): 10 mM)
- NF-kB SEAP reporter activity (RAW-Dual [2]; agonist: LPS (TLR4) 0.1 ug/mL): 1.11
- NF-kB SEAP reporter activity (RAW-Dual [2]; [6]): 0.984
- NF-kB SEAP reporter activity (RAW-Dual [2]; [7]): 1.04
- NF-kB SEAP reporter activity (RAW-Dual [2]; [8]): 1.19

Structure (SMILES): C[C@@H]1O[C@@H](O[C@H]2[C@H](OC(=O)[C@]34CCC(C)(C)C[C@H]3C3=CC[C@@H]5[C@@]6(C)C[C@H](O)[C@H](O[C@@H]7O[C@H](CO)[C@@H](O)[C@H](O)[C@H]7O)[C@@](C)(CO)[C@@H]6CC[C@@]5(C)[C@]3(C)CC4)O[C@H](CO)[C@@H](O)[C@@H]2O)[C@H](O)[C@H](O)[C@H]1O[C@@H]1OC[C@@H](O)[C@H](O)[C@H]1O
- NF-kB SEAP reporter activity (RAW-Dual [1]; [9]): 0.83
- NF-kB SEAP reporter activity (RAW-Dual [1]; [10]): 1.01

Structure (SMILES): CN(C)C(CCOc1cccc2ccccc12)c1ccccc1.Cl (configuration not stated) (library stock concentration (final ~1000-fold dilution): 10 mM)
- NF-kB SEAP reporter activity (RAW-Dual [3]; agonist: LPS (TLR4) 0.1 ug/mL): 1.05
- NF-kB SEAP reporter activity (RAW-Dual [3]; [6]): 0.655
- NF-kB SEAP reporter activity (RAW-Dual [3]; [7]): 0.546
- NF-kB SEAP reporter activity (RAW-Dual [3]; [8]): 0.65

Structure (SMILES): CN(C)C(CCOc1cccc2ccccc12)c1ccccc1.Cl (configuration not stated)
- NF-kB SEAP reporter activity (RAW-Dual [1]; [4]): 1.61
- NF-kB SEAP reporter activity (RAW-Dual [1]; [5]): 0.958

Structure (SMILES): CCCSc1nc(NC2CC2c2ccc(F)c(F)c2)c2nnn(C3CC(OCCO)C(O)C3O)c2n1 (configuration not stated)
- NF-kB SEAP reporter activity (RAW-Dual [1]; [4]): 1.05
- NF-kB SEAP reporter activity (RAW-Dual [1]; [5]): 0.94

Structure (SMILES): CCCSc1nc(NC2CC2c2ccc(F)c(F)c2)c2nnn(C3CC(OCCO)C(O)C3O)c2n1 (configuration not stated) (library stock concentration (final ~1000-fold dilution): 10 mM)
- NF-kB SEAP reporter activity (RAW-Dual [3]; agonist: LPS (TLR4) 0.1 ug/mL): 1.04
- NF-kB SEAP reporter activity (RAW-Dual [3]; [6]): 0.615
- NF-kB SEAP reporter activity (RAW-Dual [3]; [7]): 0.51
- NF-kB SEAP reporter activity (RAW-Dual [3]; [8]): 0.332

Structure (SMILES): Cl.Cl.O=C(O)c1ccc(CN2CCC(CNC3CC3c3ccccc3)CC2)cc1 (configuration not stated) (library stock concentration (final ~1000-fold dilution): 10 mM)
- NF-kB SEAP reporter activity (RAW-Dual [2]; agonist: LPS (TLR4) 0.1 ug/mL): 1.01
- NF-kB SEAP reporter activity (RAW-Dual [2]; [6]): 1.22
- NF-kB SEAP reporter activity (RAW-Dual [2]; [7]): 0.875
- NF-kB SEAP reporter activity (RAW-Dual [2]; [8]): 0.786

Structure (SMILES): Cl.Cl.O=C(O)c1ccc(CN2CCC(CNC3CC3c3ccccc3)CC2)cc1 (configuration not stated)
- NF-kB SEAP reporter activity (RAW-Dual [1]; [9]): 1.01
- NF-kB SEAP reporter activity (RAW-Dual [1]; [10]): 1.05

Structure (SMILES): COc1cnc(NS(=O)(=O)c2ccc(N)cc2)nc1
- NF-kB SEAP reporter activity (RAW-Dual [1]; [9]): 0.927
- NF-kB SEAP reporter activity (RAW-Dual [1]; [10]): 1.02

Structure (SMILES): COc1ccc(S(=O)(=O)Nc2cccnc2Nc2ccc(O)cc2)cc1 (library stock concentration (final ~1000-fold dilution): 10 mM)
- NF-kB SEAP reporter activity (RAW-Dual [2]; agonist: LPS (TLR4) 0.1 ug/mL): 4.93
- NF-kB SEAP reporter activity (RAW-Dual [2]; [6]): 3.17
- NF-kB SEAP reporter activity (RAW-Dual [2]; [7]): 1.86
- NF-kB SEAP reporter activity (RAW-Dual [2]; [8]): 2.22
